USP1 inh = inhibitors of human USP1/UAF1 deubiquitinase; AID 743255; recombinant USP1/UAF1, Ub-Rhodamine cleavage fluorescence; O94782; actives 0.23% (n = 390,000); Potency, µM (series often up to 57.1 µM), hits mostly inhibitors; note: nearly all actives have a fitted effect of over 60% in size
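USP1/UAF1 complex at 1 nM was preincubated with compound for 15 min at room temperature, then Ub-Rho substrate (150nM final) was added. Fluorescence (480/540 nm) was read kinetically, 6 reads every 60 seconds.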
EPAC1 ag = activates human EPAC1 exchange factor | AID 720707 | Potency, µM (doses to about 154 µM), most hits filed as activators | EPAC1 agonist qHTS, biochemical assay; response scale: 100% = response to 6.5 mM cAMP | actives 0.073% (n = 360,000) | O95398; note: nearly all actives have a fitted effect of over 60% in size
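Nucleotide exchange by EPAC1 (100 nM) on Rap1B–BODIPY-GDP (250 nM) in the presence of 50 uM GDP is tracked fluorescently at 480/540 nm over 30 min. Signals are normalized to a 6.5 mM cAMP control.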
ALOX12 inh = ALOX12 (human) lipoxygenase inhibition; P18054; purified 12hLO, xylenol orange hydroperoxide absorbance; Potency, µM (top dose mostly 108 µM), usual class: inhibitors; actives 1.1% (n = 580,000)
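Purified human 12hLO at 150 nM in 25 mM Hepes, 0.01% Triton X-100, pH 7.0, preincubated 15 min at room temperature with compound. Reaction started with 40 uM arachidonic acid, 30 min at room temperature. Hydroperoxide measured by Fe-xylenol orange, 573/405 nm absorbance ratio.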
EPAC1 antagonist = antagonists of human EPAC1. O95398. EPAC1 GEF assay, Rap1b-BODIPY-GDP exchange fluorescence. Potency, µM (top dose mostly 115 µM), actives largely listed as inhibitors. actives 0.14% (n = 360,000); note: nearly all actives have a fitted effect of over 50% in size
EPAC2 ag = EPAC2 (human) agonism; Q8WZA2; EPAC2 activation, biochemical qHTS; response scale: 100% = 6.5 mM cAMP response; Potency, µM (series often up to 154 µM), actives largely listed as activators; actives 0.079% (n = 360,000); AID 720711; note: nearly all actives have a fitted effect of over 50% in size
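Exchange assay: 100 nM EPAC2 with 250 nM Rap1B-BODIPY-GDP and 50 uM GDP. Fluorescence (ex 480/em 540 nm) read every 5 min for 30 min at room temperature. Data normalized to 6.5 mM cAMP as agonist control.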
EPAC2 antagonist = blocks human EPAC2 exchange factor. Q8WZA2. EPAC2 GEF exchange of Rap1B-BODIPY-GDP, fluorescence. Potency, µM (series often up to 114 µM), most hits filed as inhibitors. actives 0.18% (n = 360,000). AID 720708; note: nearly all actives have a fitted effect of over 45% in size
Hits are given with their value; n = inactive; u = inconclusive; x = not tested or not shown; ! = not confirmed by another sample; [ ] = dose if it differs, or a comment. An excerpt weighted towards active compounds, which were near 1.3% of everything screened. Calls come from the whole dose curve; as a rule, active = well fitted curve in the direction sought with a large enough effect; inconclusive = small, poorly fitted or top-dose-only effect, or another doubt; inactive = no such curve, though single readings can be large; an effect the other way counts as inactive or inconclusive.

SMILES | USP1 inh | EPAC1 ag | ALOX12 inh | EPAC1 antagonist | EPAC2 ag | EPAC2 antagonist
Cc1ccc(C2C3=C(CCCC3=O)Nc3nc(SCCC(C)C)[nH]c(=O)c32)o1 (centres undefined) | x | x | 7.9µM | x | x | x
COc1ccc2nc(/C(C#N)=C\c3ccco3)[nH]c2c1 | x | x | 40µM | x | x | x
CC1CCC/C(=N/NC(=S)Nc2ccccc2)C1 (centres undefined) | x | x | 28µM | x | x | x
Cc1ccccc1CC(=O)N1CCC2(CC1)N(c1ccccc1)C(=O)CS2(=O)=O | x | x | n | x | x | x
C=CC(C)(CCC=C(C)C)OC(=O)C(C)C (centres undefined) | x | x | n | x | x | x
Cc1ccc(S(=O)(=O)N(C)CC(=O)Nc2nc3ccccc3s2)cc1 | n | n | n | n | n | n
COc1ccc(C2=Nn3c(nnc3-c3ccccc3OC)SC2)cc1OCC1CC1 | x | n | 35µM | n | n | n
COC(=O)C1=C(C)N(Cc2ccccc2)C(=S)NC1c1cccc(OC)c1 (centres undefined) | x | x | 31.6µM | x | x | x
CCOc1ccc(C(=O)NC(=S)Nc2ccccc2N2CCC(C)CC2)cc1[N+](=O)[O-] | n | n | 35µM | n | n | n
CC(C)c1ccc(-c2noc(CSc3nnc(C4COc5ccccc5O4)o3)n2)cc1 (centres undefined) | x | x | n | x | x | x
CCCN1CCC2(Cc3ccccc3CN([S+](=O)([O-])c3ccccc3)C2)C1 (centres undefined) | x | x | n[6.33 µM] | x | x | x
O=C(O)CCCCN1C(=O)/C(=C\c2ccc(OCc3ccccc3)c(OCc3ccccc3)c2)SC1=S | n | n | n | n | n | u
Cc1ccc(CCN2CCC3(Cc4ccccc4CN([S+](C)(=O)[O-])C3)C2)cc1 (centres undefined) | x | x | 7.1µM | x | x | x
O=C(CCSC1=NCCCN1)c1ccc(F)cc1 | n | n | 45µM | n | n | n
O=Cc1[nH]c2ccccc2c1N(C(=O)CCl)c1ccc([N+](=O)[O-])cc1 | n | n | 40µM | n | n | n
CN1/C(=C/C(=S)NC(=O)C2CCC2)C(C)(C)c2ccccc21 | n | n | u | n | n | n
Cc1ccc(C2=NC3(CCN(C(=O)COc4cccc(C)c4)CC3)ON2)cc1 | x | x | 89µM | x | x | x
CCCC(NC(C)=O)C12CC3CC(CC(C3)C1)C2 (centres undefined) | x | x | n | x | x | x
N#CCOc1ccc(NC(=O)c2nn(Cc3ccccc3)c(=O)c3ccccc23)cc1 | x | x | n | x | x | x
O=C1NC[C@@H](CCCCN2C[C@H](Cc3ccc(O)cc3)N(CC3CCCCC3)C(=O)C2=O)N(CC2CCCCC2)C1=O | x | n | 22.4µM | n | n | n
CCC(=O)Nc1ccc(Cl)c(NC(=O)c2cccc3c(Br)cccc23)c1 | x | x | n | x | x | x
Cc1cc(Cl)ccc1-c1nc(NCc2ccccc2)nc2ccsc12 | x | n | 40µM | n | n | n
O=C(NCCc1nnc2n1CCCCC2)Nc1ccccc1 | x | x | n | x | x | x
O=c1c(-c2ccccc2)c1-c1ccccc1 | x | x | n[22.9 µM] | x | x | x
COc1ccc(O)c(CN2CCN(C/C=C/c3ccccc3)CC2)c1 | n | n | u | n | n | n
SMILES | USP1 inh | EPAC1 ag | ALOX12 inh | EPAC1 antagonist | EPAC2 ag | EPAC2 antagonist
COc1ccc(Oc2coc3cc(OC(=O)c4cccc(Cl)c4)ccc3c2=O)cc1 | x | x | n | x | x | x
COC(=O)c1cccc(NC(=O)c2cnc(C)cn2)c1 | x | x | n | x | x | x
Clc1ccccc1C1(c2ccnc(NCCc3cccnc3)n2)CCNCC1 | x | x | 20µM | x | x | x
COc1ccc2c(-c3ccccc3)cc(N3CCOCC3)nc2c1 | n | n | 1.8µM | n | n | n
CN(CC(=O)Nc1cc(C(F)(F)F)ccc1Cl)C1CCc2ccccc21 (centres undefined) | x | x | n | x | x | x
CNc1ccc(Cl)cc1S(=O)(=O)c1ccccc1[N+](=O)[O-] | x | n | n | n | n | 63µM
CCCCNC(=O)c1cnc(Cc2c[nH]c3ccccc23)c(I)c1 | x | x | 40µM | x | x | x
O=C(O)c1ccc(-n2cccc2/C=N\NC(=O)c2cc3cc(Br)ccc3o2)cc1 | n | n | 35µM | u | n | n
